# In publication PMC4336329 (PLoS ONE, 2015):
# Among all 310,000 compounds or so, about 14,000 (4.5%) showed an effect of 50% or more. The effect is printed as a negative number. What follows is part of a selection rich in strong results, with near analogues and random picks from the rest.
# Molecular target: human ether-à-go-go-related gene (hERG) potassium channel (human, UniProt Q12809)
# Assay: primary screen, population patch clamp on CHO cells stably expressing hERG; higher = less effect of the substance
# 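Also: peak tail current of the secondary pulse compared with the same well before compound.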
# Sequence of human ether-à-go-go-related gene (hERG) potassium channel (Q12809 whole entry, looked up): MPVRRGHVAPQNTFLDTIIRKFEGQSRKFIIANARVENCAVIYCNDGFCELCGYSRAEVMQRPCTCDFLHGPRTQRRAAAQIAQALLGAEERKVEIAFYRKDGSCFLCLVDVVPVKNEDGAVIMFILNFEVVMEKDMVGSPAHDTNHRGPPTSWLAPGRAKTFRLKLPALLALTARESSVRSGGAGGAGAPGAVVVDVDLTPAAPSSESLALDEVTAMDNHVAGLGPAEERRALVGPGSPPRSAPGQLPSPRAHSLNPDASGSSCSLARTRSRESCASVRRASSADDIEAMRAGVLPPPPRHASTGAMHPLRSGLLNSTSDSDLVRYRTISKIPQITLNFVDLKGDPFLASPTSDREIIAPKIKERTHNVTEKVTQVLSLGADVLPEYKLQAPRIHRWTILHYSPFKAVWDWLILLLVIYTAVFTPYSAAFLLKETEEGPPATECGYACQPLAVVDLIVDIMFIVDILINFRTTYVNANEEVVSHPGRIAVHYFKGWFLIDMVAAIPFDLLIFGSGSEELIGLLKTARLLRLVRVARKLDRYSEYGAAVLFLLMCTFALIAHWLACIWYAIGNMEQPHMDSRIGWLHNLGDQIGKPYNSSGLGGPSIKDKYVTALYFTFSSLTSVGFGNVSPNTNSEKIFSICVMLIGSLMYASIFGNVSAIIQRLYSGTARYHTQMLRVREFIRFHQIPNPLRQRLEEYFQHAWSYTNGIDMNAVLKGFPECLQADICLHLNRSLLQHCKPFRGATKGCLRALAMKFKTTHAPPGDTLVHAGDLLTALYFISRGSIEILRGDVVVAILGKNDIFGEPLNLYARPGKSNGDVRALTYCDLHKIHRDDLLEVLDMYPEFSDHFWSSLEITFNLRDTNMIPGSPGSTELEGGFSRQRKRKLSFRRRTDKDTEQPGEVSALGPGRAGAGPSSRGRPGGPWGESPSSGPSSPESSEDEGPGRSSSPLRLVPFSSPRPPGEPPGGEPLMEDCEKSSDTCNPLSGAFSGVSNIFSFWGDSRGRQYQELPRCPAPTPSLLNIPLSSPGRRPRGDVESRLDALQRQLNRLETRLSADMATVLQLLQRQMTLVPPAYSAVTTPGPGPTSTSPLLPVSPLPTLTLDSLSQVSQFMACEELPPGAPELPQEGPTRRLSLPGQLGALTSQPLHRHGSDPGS
row,SMILES,"hERG current change (%, negative = inhibition) at 10uM [%]"
1,Cc1ccc(OCCn2c(=O)cnc3ccccc32)cc1,-9.95
2,COc1ccc(CCNC(=O)CSCc2ccc([N+](=O)[O-])cc2)cc1,-44.8
3,O=C1CN(C(=O)c2cc3ccccc3oc2=O)C(c2ccc(F)cc2)c2cc(F)ccc2N1 (stereo not shown),-32.1
4,Cc1ccc(S(=O)(=O)N2CCN(CC(=O)N/N=C/c3ccccc3OCC(=O)O)CC2)cc1,10.5
5,CCOC(=O)c1[nH]c2ccccc2c1NC(C)=O,-3.18
6,CSc1ccccc1OCc1cc(C(=O)NCc2csc(C(C)C)n2)no1,-9.57
7,O=C(COc1ccc2c(c1)OCO2)Nc1cccc(F)c1,19.8
8,O=C(CSc1ccc(-c2nc3ccccc3[nH]2)cn1)N1CCN(C(=O)c2ccco2)CC1,-68.4
9,Cn1c(=O)n(C)c2cc([N+](=O)[O-])c(N3CCN(C(=O)c4ccccc4Br)CC3)cc21,-70.6
10,COc1ccccc1C(CC(=O)Nc1ccc(Cl)cc1)c1ccc(OC(C)C)cc1 (stereo not shown),1.17
11,CC(=O)Nc1ccc(OCC(=O)NCc2ccccc2)cc1,19
12,O=C(c1ccco1)N1CCN(C(=O)c2cc(-c3ccccc3F)no2)CC1,-15.8
13,O=C(CCC(=O)N1CCOc2ccccc21)NCCCN1CCOCC1,5.91
14,CCOC(=O)Cn1c(=O)c2c(nc3n2CCCCN3c2ccc(OCC)cc2)n(C)c1=O,-41.4
15,CSCCC(NC(=O)c1ccco1)C(=O)N1CCCCCCC1 (stereo not shown),-4.39
16,CN(C)/C=N/c1ncn(-c2ncc(C(F)(F)F)cc2Cl)n1,17.5
17,O=[N+]([O-])c1cc(C(F)(F)F)ccc1NCCOc1ccccc1,-3.64
18,CCOC(=O)c1ccc2c(c1)n(CCO)c(C)[n+]2CC.[I-],10.6
19,Nc1ccc2sc(N)nc2c1,12.2
20,CCCCCCCCn1c(=O)c(C(=O)OC)c(N)c2ccccc21,3.02
21,COc1cc(O)c(C(CC(=O)N2CCCC(C)C2)c2ccc3c(c2)OCO3)c(OC)c1 (stereo not shown),-5.66

row,SMILES,"hERG current change (%, negative = inhibition) at 10uM [%]"
1,O=C(Nc1ccc(-c2n[nH]c(=S)o2)cc1)c1ccccc1,15.6
2,CCOC(=O)N1CCN(S(=O)(=O)c2ccc(C)c(C(=O)NC3CCCCC3)c2)CC1,1.42
3,CCCCCN=CC1=C(O)CC(c2ccccc2)CC1=O (stereo not shown),-6.98
4,O=C(Nc1cc(C(F)(F)F)ccc1Cl)C(Sc1cccc[n+]1[O-])c1ccccc1 (stereo not shown),-14.5
5,CC1(C)CC(=O)C=C(Nc2ccccc2NC(=O)c2cnccn2)C1,-64.7
6,CC(C)c1ccc(NC(=O)C2CSC3(C)CCC(=O)N23)cc1 (stereo not shown),2.4
7,Cc1ccc(-n2cnc3scc(-c4cccs4)c3c2=O)cc1,3.67
8,CNc1nc(N(C)C)nc(N(C)C)n1,-7.71
9,CCN(CC)CCCC(C)NC(=O)c1c(NC(=O)c2ccccc2)sc2c1CCCC2.O=C(O)C(=O)O (stereo not shown),-76.9
10,CCOC(=O)c1ccc(NC(=O)c2cccc3c2C(=O)N(CC2CCCO2)C3)cc1 (stereo not shown),-2.27
11,Cc1cccc(N2CC(C)Cn3c2nc2c3c(=O)[nH]c(=O)n2C)c1 (stereo not shown),-0.757
12,CCc1nc2sc3c(c2c(=O)n1N)CC(C)(C)OC3,7.31
13,CCOc1ccc2ncc(C(=O)c3ccc(OC)cc3)c(N3CCN(CC)CC3)c2c1,-74.5
14,C#Cc1ccc([C@H]2C=C(C(=O)N3CCN(Cc4ccccc4)CC3)O[C@@H](OCc3ccc(CO)cc3)C2)cc1,-13.3
15,CC(=O)Nc1cccc(C(=O)Nc2ccc(S(=O)(=O)N3CCCCC3)cc2)c1,-10.3
16,CCOC(=O)CC(=O)CSc1ccc2nnc(-c3cccc(F)c3)n2n1,-72.2
17,CN1CCN(c2nc3c(c(=O)n(C)c(=O)n3C)n2Cc2cccc(Br)c2)CC1,-55.1
18,S=C(NCCc1ccccc1)N1CCCC1,9.47
19,Cl.N=c1sccn1CC(=O)Nc1ccc(S(=O)(=O)N2CCOCC2)cc1,-5.32
20,COc1cc(NS(=O)(=O)c2cc3c(cc2C)NC(=O)CO3)cc(OC)c1,-62.2
21,CCOC(=O)CN1C(=O)/C(=C/c2c(F)cccc2Cl)Oc2ccccc21,9.08

row,SMILES,"hERG current change (%, negative = inhibition) at 10uM [%]"
1,O=C(NCc1nc(-c2ccc(C(F)(F)F)cc2)no1)c1cccs1,5.51
2,O=C(CO/N=C/c1ccccc1OC(F)F)NCc1ccco1,-5.06
3,CCOCCn1c(COc2ccccc2)nc2ccccc21,-33.6
4,CC(C)CN(C(=O)COC(=O)c1ccc(Br)cc1)c1c(N)n(Cc2ccccc2)c(=O)[nH]c1=O,-2.83
5,COc1cccc(C2=NC(C)(C)NC(c3ccccc3O)C2)c1 (stereo not shown),2.64
6,O=C(CCCC1=NS(=O)(=O)c2ccccc2N1)N1CCN(c2ccccc2)CC1,-1.79
7,CC(C)CCN1CCN(Cc2cccn2-c2ccc(Cl)cn2)CC1CCO (stereo not shown),-64.8
8,COc1ccc(C)cc1NC(=O)CCNS(=O)(=O)c1cccc(C(F)(F)F)c1,-27.6
9,CN1CCN(CC(=O)Nc2ccccc2Sc2ccccc2)CC1.O=C(O)C(=O)O,-65.3
10,Cc1ccc(NC(=O)C(c2ccccc2)N2CCN(C(=O)c3ccco3)CC2)cc1 (stereo not shown),-72.9
11,COc1ccccc1NC(=S)N(Cc1ccco1)Cc1cc2ccc(C)c(C)c2[nH]c1=O,-8.05
12,CCOC(=O)C1=C(CN2CCN(C(=O)c3ccco3)CC2)NC(=O)NC1c1ccc(Cl)cc1 (stereo not shown),-35
13,Cc1cc(C)n(C(=O)c2cc(F)c(F)cc2C)n1,4.1
14,Cc1cc(/C=C(/C#N)C(=O)O)c(C)n1CCC(C)C,4.68
15,CN(Cc1nc(-c2cnccn2)no1)CC1(c2ccccc2)CC1(C)C (stereo not shown),4.2
16,O=C(CSc1nnc2c(Cl)cc(Cl)cn12)N1CCN(S(=O)(=O)c2ccccc2)CC1,-19.1
17,CCOC(=O)C1(CCCc2ccccc2)CCN(C(=O)CCc2cnccn2)CC1,-66.4
18,O=C1CCN(C(=O)Nc2cccc(Cl)c2)N1,14.1
19,Cc1cccn2c(CNCC3OCCc4ccccc43)c(C(=O)N3CCCCC3)nc12 (stereo not shown),-19.5
20,Nc1c(C(=O)NCCN2CCOCC2)c2nc3ccccc3nc2n1-c1ccc2c(c1)OCO2,-33.5
21,Cc1cccc(C(=O)NCCN2CCCC2)c1.Cl,-0.337

row,SMILES,"hERG current change (%, negative = inhibition) at 10uM [%]"
1,Cc1ccccc1N1CCN(C2CCCN(C(=O)COc3ccccc3)C2)CC1 (stereo not shown),-62.7
2,Cn1cc(-c2nnnn2-c2ccc(Cl)cc2)c(C(F)(F)F)n1,-4.49
3,Cc1nc2ccccc2n1CCN1CCOCC1.Cl,23.3
4,COc1ccc(-c2nc3ccccn3c2NCc2ccc3c(c2)OCO3)cc1,-82.4
5,CSc1ncccc1C(=O)OCC(=O)c1ccc(S(=O)(=O)N2CCCCC2)cc1,23.5
6,COc1ccc2c(c1)[nH]c1c(=O)n(CC3CCCO3)cnc12 (stereo not shown),11.1
7,COc1cc(CNc2ccc3c(c2)CCC3)cc(OC)c1O,12.2
8,Cc1ccnc(NC(=O)c2ccc(S(=O)(=O)N3CCCCC3)cc2)c1,-17.9
9,Cc1ccc2c(c1)C1CN(C)CCC1N2C(=O)COc1ccccc1F (stereo not shown),-4.18
10,CCOC(CNC(=O)c1cccn2c(=O)c3cc(Cl)ccc3nc12)OCC,-7.16
11,COc1ccc(N2CCN(C(=O)Nc3ccccc3Cl)CC2)cc1,4.49
12,F[B-](F)(F)F.OCCC[NH+]=c1cc(-c2ccccc2)oc2ccc(Cl)cc12,-79.1
13,CCOc1ccc(NC(=O)CN(C)C(=O)c2cn3ccccc3n2)cc1OCC,-19.2
14,CCOc1ccc(N/C(N)=N/c2nc(CSc3nnc(C)s3)cc(=O)[nH]2)cc1,12.5
15,CN1CCc2c(C#N)c(N3CCOCC3)nc(NCC3CCCO3)c2C1 (stereo not shown),11.5
16,COC(=O)c1ccccc1NC(=S)N1CCN(C2CCCCC2)CC1,-22.4
17,C/C(=N\NC(=O)c1ccc(O)cc1)c1cc2ccccc2o1,-50.3
18,O=C(NCCN1CCN(Cc2ccccc2)CC1)c1ccc(CS(=O)(=O)c2ccc(Br)cc2)o1,-79.8
19,COc1ccccc1N1CCN(Cc2nc(-c3ccc(F)cc3)oc2C)CC1,-65.9
